Records with an inconclusive call do not appear. The source made the active and inactive calls. Calls come from the whole dose curve; as a rule, active = well fitted inhibition curve with a large enough effect; inconclusive = small, poorly fitted or top-dose-only effect; inactive = no such curve, though single readings can be large or run the other way.

For experiment [1], the system named is Zika virus NS2B-NS3 protease (unlinked complex). Kind of experiment: Primary screen GU Rhodamine qHTS for Zika virus inhibitors: Unlinked NS2B-NS3 protease assay (AID 1347159). Note: nearly all actives have a fitted effect of over 60% in size. The note with it: Recombinant ZIKV NS2B-NS3 protease, Rhodamine110 substrate fluorescence; series mostly up to 107 µM. In a few lines: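 Noncovalent NS2B hydrophilic domain–NS3 protease domain complex (25 nM) preincubated 15 min at room temperature with compounds (up to 114 microM) in 10 mM Tris-HCl pH 8.0, 0.01% Tween 20; 1.5 microM Rhodamine110 substrate added, fluorescence change over 15 min fitted to Hill equation.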

The subject of experiment [2] is Zika virus NS2B-NS3 protease (linked construct). Kind of experiment: Primary screen NINDS Rhodamine qHTS for Zika virus inhibitors (AID 1347160). Note: nearly all actives have a fitted effect of over 55% in size. To be noted: purified NS2B-NS3 protease, Rhodamine110 substrate fluorescence; series mostly up to 57.1 µM. Summed up:
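Purified linked NS2B-NS3 protease (NS2B hydrophilic domain joined to NS3 protease by flexible linker), 25 nM in 10 mM Tris-HCl pH 8.0, 0.01% Tween 20. Compounds titrated, 15 min preincubation at room temperature; 1.5 microM Rhodamine110 substrate, FITC fluorescence change over 15 min.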
(qHTS replaces the single test concentration by a dilution series.)
Potency is the fitted concentration of half-maximal effect.

Take `CC(=O)NC(C)c1cnc(-c2cnc(Oc3ccc(OC(C)C)cc3)s2)s1` (stereo unspecified): the Potency result in experiment [1] and in experiment [2] was “inactive” in each case.
For `C=C(C)C1CC(O)C(C)C12CC(O)C1(C)OC1C2O` (stereo unspecified), the Potency result in experiment [1] and in experiment [2] was “inactive” throughout.
Consider `CC1(CO)CC(O)[C@]2(C(=O)O)CCC34CC3(C=CC3[C@]5(C)C(CC[C@]34C)C(C)(CO)[C@@H](O)[C@H](O)[C@@H]5O)C2C1` (stereo partly specified), for which the Potency entry in experiment [1] and in experiment [2] was “inactive” throughout.
For `CN(C)CCN(Cc1ccccc1)C(=O)c1cc(-c2ccc(F)cc2)n2nc(C(C)(C)C)cc2n1`, the Potency entry in experiment [1] and in experiment [2] was “inactive” throughout.
As for `O=C1Nc2nc(-c3c(O)cccc3OCC3CC3)cc([C@@H]3CCCNC3)c2CO1`, the Potency result in experiment [1] and in experiment [2] was “inactive” in each case.
`CC(C)c1c(O)ccc2c1CC[C@H]1C(C)(C)CCC[C@]21C`: the Potency is 14.1 µM (active) in experiment [1] and 22.4 µM (active) in experiment [2].
Take `CC(C)(C)NC(=O)[C@H]1CC[C@H]2[C@@H]3CC[C@H]4NC(=O)CC[C@]4(C)[C@H]3CC[C@]12C`: the Potency result in experiment [1] and in experiment [2] was “inactive” in each case.
Regarding `C=C1CC[C@@H]2[C@](C)(CO)[C@H](O)CC[C@@]2(C)[C@@H]1/C=C/C1=CCOC1=O`, the Potency entry in experiment [1] and in experiment [2] was “inactive” each time.
Consider `CC[C@H]1CN(c2nc(N)c(C(N)=O)nc2Cl)CCN1C1CCN(Cc2ccc(Cl)cc2)CC1`, for which the Potency entry in experiment [1] and in experiment [2] was “inactive” throughout.
As to `C=CC(=O)N1CCCN(c2cc(NCCC(=O)O)nc(-c3ccccn3)n2)CC1`, the Potency entry in experiment [1] and in experiment [2] was “inactive” in each case.
In the case of `CCCN(CCc1ccsc1)C1CCc2c(O)cccc2C1` (stereo unspecified), the Potency result in experiment [1] and in experiment [2] was “inactive” throughout.
For `Cc1cc(C(=O)Nc2cc(Oc3ccc4nc(NC(=O)C5CC5)cn4n3)ccc2C)n(C)n1`, the Potency result in experiment [1] and in experiment [2] was “inactive” each time.
Turning to `CN(C)C(CCOc1cccc2ccccc12)c1ccccc1` (stereo unspecified), the Potency result in experiment [1] and in experiment [2] was “inactive” throughout.
